# Data taken from PubChem BioAssay.
# Activity calls are given as the source filed them.
# What was measured:
# [1] = test system: Plasmodium falciparum Sir2 (PF13_0152, Sir2A); experiment: pfSir2 binders on small-molecule microarrays, primary screen, biochemical, small-molecule microarray, 635 nm fluorescence (AID 1098); details: small-molecule microarray binding, fluorescence 635 nm; higher = more signal;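 further: score merges spot fluorescence intensity with its signal-to-noise ratio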
# [2] = small-molecule microarray binders of probe aDKK1, primary screen, biochemical, biotinylated probe, 635/667 nm fluorescence (AID 1099); details: higher = more signal;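 further: score merges 667nm spot fluorescence with signal to noise across triplicate slides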
# [3] = small-molecule microarray binders of probe aCHRDL2, primary screen, biochemical, biotinylated probe, 635/667 nm fluorescence (AID 1100); details: higher = more signal
# [4] = splicing luciferase reporter signal modulators, primary screen, spliceosome inhibition project, cell-based, HEK293, splice +/- reporter (AID 1101); details: luminescence, 24 h, higher = more signal, called active from +8 up or from −8 down;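 further: HEK293 cells carrying a splicing-competent luciferase reporter gene; test concentration not given here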
# [5] = biological target: Fibroblast growth factor 10 (Homo sapiens) (UniProt O15520); experiment: FGF10 binders on small-molecule microarrays, primary screen, biochemical, small-molecule microarray, 635 nm fluorescence (AID 1102); details: FGF10 binding, fluorescence 635 nm, higher = more signal
# Fibroblast growth factor 10 (Homo sapiens), sequence (O15520 whole entry, looked up): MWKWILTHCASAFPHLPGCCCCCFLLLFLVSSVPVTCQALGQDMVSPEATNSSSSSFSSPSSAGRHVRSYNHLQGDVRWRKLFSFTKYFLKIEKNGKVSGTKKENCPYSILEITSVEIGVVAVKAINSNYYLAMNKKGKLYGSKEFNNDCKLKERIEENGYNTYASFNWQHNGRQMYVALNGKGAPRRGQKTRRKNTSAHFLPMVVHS
# [6] = test system: glycogen synthase kinase-3 (GSK3A per assay name; protocol says GSK3B); experiment: GSK3 binders on small-molecule microarrays, primary screen, biochemical, small-molecule microarray, 635 nm fluorescence, GSK3A (AID 1103); details: small-molecule microarray binding, fluorescence 635 nm; higher = more signal; further: the record names both GSK3A and GSK3B
# [7] = biological target: Epidermal growth factor receptor (Homo sapiens) (UniProt P00533); experiment: EGFR binders on small-molecule microarrays, primary screen, biochemical, small-molecule microarray, 635 nm fluorescence (AID 1104); details: EGFR binding, higher = more signal;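 further: score merges 667 nm emission intensity with spot signal to noise over triplicate slides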
# Epidermal growth factor receptor (Homo sapiens), sequence (P00533 whole entry, looked up): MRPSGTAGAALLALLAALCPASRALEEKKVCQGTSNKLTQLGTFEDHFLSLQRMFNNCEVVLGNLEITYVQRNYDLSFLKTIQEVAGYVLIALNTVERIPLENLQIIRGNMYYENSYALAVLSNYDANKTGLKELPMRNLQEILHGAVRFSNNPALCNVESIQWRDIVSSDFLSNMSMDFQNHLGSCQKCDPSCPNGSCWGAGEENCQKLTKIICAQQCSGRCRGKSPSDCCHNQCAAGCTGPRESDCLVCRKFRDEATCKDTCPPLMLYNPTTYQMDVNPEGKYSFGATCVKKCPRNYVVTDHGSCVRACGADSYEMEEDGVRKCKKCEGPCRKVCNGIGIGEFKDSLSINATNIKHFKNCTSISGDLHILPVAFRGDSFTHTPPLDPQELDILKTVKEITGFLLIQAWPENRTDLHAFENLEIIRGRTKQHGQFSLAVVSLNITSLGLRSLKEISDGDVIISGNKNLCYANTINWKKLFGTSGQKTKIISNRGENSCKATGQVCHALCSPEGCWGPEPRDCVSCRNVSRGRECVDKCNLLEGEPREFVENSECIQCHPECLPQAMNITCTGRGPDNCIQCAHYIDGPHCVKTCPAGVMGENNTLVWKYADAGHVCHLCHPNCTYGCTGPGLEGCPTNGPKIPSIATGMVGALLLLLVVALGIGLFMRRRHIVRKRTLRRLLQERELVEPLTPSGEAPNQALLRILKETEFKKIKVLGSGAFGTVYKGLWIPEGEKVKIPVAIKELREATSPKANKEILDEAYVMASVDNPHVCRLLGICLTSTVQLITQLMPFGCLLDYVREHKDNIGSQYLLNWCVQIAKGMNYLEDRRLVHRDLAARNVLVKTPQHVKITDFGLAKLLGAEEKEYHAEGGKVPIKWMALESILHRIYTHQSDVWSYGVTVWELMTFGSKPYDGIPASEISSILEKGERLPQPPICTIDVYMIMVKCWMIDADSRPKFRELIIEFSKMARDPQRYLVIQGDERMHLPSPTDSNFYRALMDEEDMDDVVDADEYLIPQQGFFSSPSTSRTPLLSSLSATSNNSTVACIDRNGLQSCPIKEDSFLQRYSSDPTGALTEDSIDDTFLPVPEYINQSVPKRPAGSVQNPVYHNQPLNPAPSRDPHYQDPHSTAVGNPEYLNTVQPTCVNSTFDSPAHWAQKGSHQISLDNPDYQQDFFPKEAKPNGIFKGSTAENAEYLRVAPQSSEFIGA
# [8] = biological target: Follistatin-related protein 3 (Homo sapiens) (UniProt O95633); experiment: FSTL3 binders on small-molecule microarrays, primary screen, biochemical, small-molecule microarray, 635 nm fluorescence (AID 1105); details: FSTL3 binding, higher = more signal;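 further: score merges emission near 667 nm and signal to noise per printed spot across three slides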
# Follistatin-related protein 3 (Homo sapiens), sequence (O95633 whole entry, looked up): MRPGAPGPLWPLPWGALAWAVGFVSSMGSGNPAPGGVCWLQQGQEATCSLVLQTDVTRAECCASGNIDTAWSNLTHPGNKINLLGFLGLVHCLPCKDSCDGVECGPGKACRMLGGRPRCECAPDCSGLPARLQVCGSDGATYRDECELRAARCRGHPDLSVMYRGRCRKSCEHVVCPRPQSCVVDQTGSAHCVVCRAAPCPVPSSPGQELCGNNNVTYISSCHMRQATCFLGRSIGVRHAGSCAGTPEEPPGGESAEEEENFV
# [9] = biological target: Dickkopf-related protein 1 (Homo sapiens) (UniProt O94907); experiment: DKK1 binders on small-molecule microarrays, primary screen, biochemical, small-molecule microarray, 635 nm fluorescence scan (AID 1106); details: DKK1 binding, higher = more signal;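 further: score merges emission near 667 nm with signal to noise over three replicate slides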
# Dickkopf-related protein 1 (Homo sapiens), sequence (O94907 whole entry, looked up): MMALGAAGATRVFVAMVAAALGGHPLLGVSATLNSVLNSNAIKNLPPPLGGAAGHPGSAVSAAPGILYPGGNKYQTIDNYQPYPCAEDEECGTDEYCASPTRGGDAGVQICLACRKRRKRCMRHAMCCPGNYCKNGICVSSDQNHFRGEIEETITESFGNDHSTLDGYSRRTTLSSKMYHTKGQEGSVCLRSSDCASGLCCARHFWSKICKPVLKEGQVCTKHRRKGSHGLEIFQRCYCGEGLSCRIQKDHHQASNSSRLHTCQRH
# [10] = test system: Inhibin beta A chain (activin A); experiment: INHBA (activin A) binders on microarrays, primary screen, biochemical, small-molecule microarray, 635 nm fluorescence scan (AID 1107); details: small-molecule microarray binding, higher = more signal;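 further: mouse activin A protein probed at 4.33 µg/mL on printed slides; score merges bound-protein fluorescence near 667 nm with spot signal-to-noise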
# [11] = test system: Human papillomavirus type 1a protein E7 (residues 44-93); experiment: HPV1a E7 fragment binders on microarrays, primary screen, biochemical, small-molecule microarray, residues 44-93, 635 nm fluorescence (AID 1108); details: small-molecule microarray binding, fluorescence 635 nm; higher = more signal;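 further: E7 fragment applied at 1 µg/mL in TBST for 1 h at 4 C; score combines spot fluorescence with its signal to noise ratio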
# [12] = modulators of HCV replicon luciferase signal, primary screen, HCV replication inhibitor project, Huh7 cells, luciferase reporter (AID 1109); details: 48 h, higher = more signal;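 further: huh7 hepatoma cells harbouring a luciferase neomycin HCV replicon reporter; luciferase luminescence as measure of HCV replicon replication; test concentration not given here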
# [13] = biological target: Left-right determination factor 2 (Homo sapiens) (UniProt O00292); experiment: LEFTY2 binders on small-molecule microarrays, primary screen, biochemical, small-molecule microarray, 635 nm fluorescence scan (AID 1110); details: LEFTY2 binding, higher = more signal
# Left-right determination factor 2 (Homo sapiens), sequence (O00292 whole entry, looked up): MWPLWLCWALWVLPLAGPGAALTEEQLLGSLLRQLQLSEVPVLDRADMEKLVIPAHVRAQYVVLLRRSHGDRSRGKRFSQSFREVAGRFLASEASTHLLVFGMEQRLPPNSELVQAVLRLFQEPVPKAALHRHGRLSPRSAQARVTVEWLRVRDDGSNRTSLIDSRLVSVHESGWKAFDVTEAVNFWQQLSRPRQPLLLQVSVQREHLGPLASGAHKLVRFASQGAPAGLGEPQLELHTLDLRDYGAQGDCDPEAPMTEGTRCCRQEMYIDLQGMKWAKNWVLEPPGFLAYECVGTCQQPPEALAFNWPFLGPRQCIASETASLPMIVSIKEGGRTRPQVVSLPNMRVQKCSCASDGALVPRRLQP
# [14] = biological target: Calmodulin-1 (Homo sapiens) (UniProt P0DP23); experiment: CALM1 binders on microarrays, EGTA buffer, profiling panel, biochemical, small-molecule microarray, Cy5-labelled CALM1 (AID 1111); details: Cy5-CALM1 binding fluorescence, higher = more signal;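 further: labelled calmodulin applied in Tris saline Tween buffer holding calcium plus EGTA and DTT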
# [15] = biological target: Calmodulin-1 (Homo sapiens) (UniProt P0DP23); experiment: calcium-bound CALM1 binders on microarrays, profiling panel, artefact control for SMM control-protein annotation, biochemical, small-molecule microarray, Cy5-labelled CALM1, plus calcium (AID 1112); details: Cy5-CALM1 binding fluorescence, higher = more signal;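 further: score merges spot fluorescence with signal to noise from triplicate slides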
# [16] = small-molecule microarray binders of probe aWnt5a, primary screen, biochemical, biotinylated probe, 635/667 nm fluorescence (AID 1113); details: higher = more signal;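 further: score merges 667 nm fluorescence intensity with signal-to-noise per printed feature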
# [17] = small-molecule microarray binders of probe aShh, primary screen, biochemical, biotinylated probe, 635/667 nm fluorescence (AID 1114); details: higher = more signal;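 further: probe is biotin-labelled aShh protein from a stem cell growth factor screen; measures binding of labelled protein to compounds printed on the slide; score merges feature fluorescence at 667 nm with signal-to-noise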
# [18] = small-molecule microarray binders of probe aNog, primary screen, biochemical, biotinylated probe, 635/667 nm fluorescence (AID 1115); details: higher = more signal;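 further: probe is biotinylated aNog protein used at 0.15 µg/mL for 1 h at 4 C; z-score combines 667 nm fluorescence of each spot with its signal to noise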
# [19] = biological target: Torsin-1A-interacting protein 1 (Homo sapiens) (UniProt Q5JTV8); experiment: LAP1 binders from COS7 cell lysate, primary screen, small-molecule microarray, 635/667 nm fluorescence (AID 1116); details: COS7-hLAP1 lysate binding, 635 nm fluorescence, higher = more signal
# Torsin-1A-interacting protein 1 (Homo sapiens), sequence (Q5JTV8 whole entry, looked up): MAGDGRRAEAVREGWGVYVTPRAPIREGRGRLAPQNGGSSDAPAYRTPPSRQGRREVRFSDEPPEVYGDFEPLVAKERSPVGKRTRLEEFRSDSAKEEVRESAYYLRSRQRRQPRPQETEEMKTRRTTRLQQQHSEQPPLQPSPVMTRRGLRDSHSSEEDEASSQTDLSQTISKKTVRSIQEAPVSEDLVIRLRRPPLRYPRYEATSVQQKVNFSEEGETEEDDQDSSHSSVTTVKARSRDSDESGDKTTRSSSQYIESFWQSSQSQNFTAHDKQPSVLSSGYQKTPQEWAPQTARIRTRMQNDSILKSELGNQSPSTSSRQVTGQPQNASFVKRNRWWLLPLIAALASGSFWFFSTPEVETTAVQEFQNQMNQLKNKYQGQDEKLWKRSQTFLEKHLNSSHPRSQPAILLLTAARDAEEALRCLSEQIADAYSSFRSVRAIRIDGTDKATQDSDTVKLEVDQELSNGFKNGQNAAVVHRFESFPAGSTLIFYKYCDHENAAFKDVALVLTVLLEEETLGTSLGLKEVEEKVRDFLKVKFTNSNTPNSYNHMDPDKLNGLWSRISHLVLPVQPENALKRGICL
# [20] = biological target: Alpha-bungarotoxin (Bungarus multicinctus) (UniProt P60615); experiment: alpha-bungarotoxin binders on microarray, profiling panel, artefact control for SMM control protein annotation, biochemical, small-molecule microarray, Alexa647 label, 635/667 nm fluorescence (AID 1117); details: alpha-BTX-A647 binding fluorescence, higher = more signal
# Alpha-bungarotoxin (Bungarus multicinctus), sequence (P60615 whole entry, looked up): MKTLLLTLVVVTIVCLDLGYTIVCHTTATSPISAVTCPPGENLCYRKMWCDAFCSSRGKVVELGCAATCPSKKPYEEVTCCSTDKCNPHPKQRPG
SMILES,composite z-score [1],composite z-score [2],composite z-score [3],z-score [4],composite z-score [5],composite z-score [6],composite z-score [7],composite z-score [8],composite z-score [9],composite z-score [10],composite z-score [11],z-score [12],composite z-score [13],composite z-score [14],composite z-score [15],composite z-score [16],composite z-score [17],composite z-score [18],composite z-score [19],composite z-score [20]
COC(=O)[C@@]1(Cc2ccc(F)cc2)[C@H]2c3cc(C(=O)N4CCCC4)n(CCO)c3C[C@H]2CN1C(=O)c1ccccc1,1.33,0.532,0.977,-0.495 (inactive),0.597,-0.166,-0.244,-0.479,-0.572,0.671,0.0213,-1,-0.83,-0.07,0.723,0.229,0.381,-0.662,0.956,-0.063
CCCCC(O)C1C=CC2C(=O)N(C)C(=O)C2N1Nc1ccccc1 (stereo not given),0.236,0.304,0.411,0.94 (inactive),0.191,-0.0703,-0.319,0.0934,-0.8,1.24,1.18,-0.413,-0.431,0.259,0.032,0.0044,-0.301,-0.0683,1.02,0.27
CN(C)CCCC[C@@H]1NC(=O)[C@@H]2C[C@H](C(=O)NCc3ccc(F)cc3)[C@H](c3ccc(O)cc3)N2C1=O,1.56,-0.126,-0.0292,0.104 (inactive),1.47,0.941,0.176,0.0719,0.2,-1.43,0.16,-0.0619,-0.275,-0.638,0.235,-0.204,-0.138,-0.0503,0.385,-0.407
C=CC[C@]1(C(=O)NCc2ccccc2)COC(c2ccc(OCCCO)cc2)=N1,1.49,1.43,1.6,0.589 (inactive),-0.215,-0.9,-1.47,0.101,-0.301,0.792,-0.298,-1.65,-1,0.388,-0.733,0.0293,0.0982,0.54,3.03,3.83
O=C1c2ccccc2[C@@]2(Cc3ccccc3N(Cc3ccccc3)C2=O)[C@H](c2ccc(CO)cc2)N1Cc1ccccc1,1.45,0.617,0.819,1.18 (inactive),-0.74,-1.37,-0.949,-0.604,-0.868,0.58,0.145,-0.173,-1.09,-0.73,0.242,-0.236,-0.153,-0.36,-0.516,-0.114
CC1(C)OC[C@@]23C=C(Br)[C@@H](C[C@H]12)[C@@]1(CO1)C3=O,0.0908,-0.123,-0.567,0.0884 (inactive),0.447,0.691,0.376,0.564,0.356,0.174,0.223,-1.33,0.841,0.0619,-0.866,0.0937,-0.0769,-0.132,0.0611,0.179
COc1cc2c(cc1O)C(c1ccc(CN3CCCC3)cc1)N(Cc1cccc(OC(F)(F)F)c1)CC2 (stereo not given),1.02,0.422,0.414,-2.59 (inactive),0.15,0.213,0.576,0.81,0.36,1.44,0.743,-3.63,0.629,-0.0262,-0.664,-0.203,-0.0522,0.0583,0.62,1.61
COCCCNC(=O)[C@@]1(Sc2ccc(C)cc2)CC(=O)N(C2CCCCC2)[C@@H]1c1ccc(CO)cc1I,1.06,0.79,0.629,-0.924 (inactive),1.01,1.28,0.549,1.38,0.216,-0.148,1.01,-2.63,0.816,0.99,0.565,-0.0853,-0.0362,-0.631,1.34,1.99
O=C1N(Cc2ccccc2)c2ccccc2[C@H]2OC(c3ccc(OCCCO)cc3)=N[C@@]12Cc1ccccc1,1.53,0.655,0.794,-0.385 (inactive),1.16,1.29,0.279,0.582,0.194,0.925,1.03,-2.48,-0.116,0.244,-0.0364,0.067,1.06,0.798,0.498,1.81
COc1ccc(CC[C@H](O)c2cccc(OCC(=O)OC(C)(C)C)c2)cc1,1.16,0.15,-0.0667,1.3 (inactive),0.883,1.06,0.344,1.09,0.688,-0.0035,1.38,-1.12,0.461,0.829,-0.271,0.0181,0.167,-0.216,1.27,0.737
C=C(COC)/C(=C/C[C@@H](OC(C)=O)c1ccccc1OCCO)c1cc(C(=O)OC)ccc1OC,1.01,-0.0445,0.012,0.846 (inactive),1.23,-0.208,-0.676,-0.0333,-0.343,0.416,1.3,-2.3,-0.145,-0.249,-0.808,-0.1,0.0469,0.0502,1.46,0.324
[N-]=[N+]=NCc1ccccc1C[C@]1(C(=O)N2CCCCC2)N=C(c2ccc(OCCCO)cc2)O[C@H]1c1ccccc1,0.92,0.484,0.769,-0.44 (inactive),0.567,0.568,-0.761,-0.278,-0.64,0.55,0.809,-3.2,-1.05,0.816,0.407,0.105,0.134,0.437,1.11,-0.049
